# Experiments:
# Test in all cases: DAPPL (digital affinity profiling via proximity ligation, sequencing); 10 mM Tris-HCl pH 7.5, 50 mM NaCl, 1 mM DTT, 4% glycerol, room temperature, 30 min; GST-TFs on glutathione beads, 16-mer random dsDNA library, 0.1% formaldehyde crosslink after washing; high values mean tight binding
# Details in all cases: protein: recombinant; tags: N-terminal GST; dsDNA, one strand shown
# [1] = target: T1, FLI1 (Homo sapiens, UniProt Q01543 1-452)
# T1 sequence: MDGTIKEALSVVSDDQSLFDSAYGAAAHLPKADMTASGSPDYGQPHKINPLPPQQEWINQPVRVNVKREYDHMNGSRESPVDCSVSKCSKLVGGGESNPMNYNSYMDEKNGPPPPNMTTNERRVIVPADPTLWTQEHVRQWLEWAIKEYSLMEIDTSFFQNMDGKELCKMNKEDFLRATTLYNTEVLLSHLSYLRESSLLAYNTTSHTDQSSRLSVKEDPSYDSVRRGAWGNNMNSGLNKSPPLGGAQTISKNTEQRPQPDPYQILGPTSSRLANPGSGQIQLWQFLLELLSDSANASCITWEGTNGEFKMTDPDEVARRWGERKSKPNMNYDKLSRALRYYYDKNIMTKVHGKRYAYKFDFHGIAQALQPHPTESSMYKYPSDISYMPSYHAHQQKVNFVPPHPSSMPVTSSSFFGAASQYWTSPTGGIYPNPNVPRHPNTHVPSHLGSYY
# In short: (§1)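 Binding signal is given per hexamer as its read frequency for a factor divided by its frequency in the tag-only sample. GST-fused human transcription factors were expressed in yeast, captured on glutathione beads, barcoded with DNA and pooled with that sample, then incubated with 200 nmole of a 16-mer random double-stranded DNA library in Tris/NaCl/DTT/glycerol buffer for 30 min at room temperature. The pools were then washed, crosslinked, proximity-ligated, amplified by PCR and sequenced on an Illumina NextSeq500.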
# [2] = target: T2, ELK1 (Homo sapiens, UniProt P19419 1-428)
# T2 sequence: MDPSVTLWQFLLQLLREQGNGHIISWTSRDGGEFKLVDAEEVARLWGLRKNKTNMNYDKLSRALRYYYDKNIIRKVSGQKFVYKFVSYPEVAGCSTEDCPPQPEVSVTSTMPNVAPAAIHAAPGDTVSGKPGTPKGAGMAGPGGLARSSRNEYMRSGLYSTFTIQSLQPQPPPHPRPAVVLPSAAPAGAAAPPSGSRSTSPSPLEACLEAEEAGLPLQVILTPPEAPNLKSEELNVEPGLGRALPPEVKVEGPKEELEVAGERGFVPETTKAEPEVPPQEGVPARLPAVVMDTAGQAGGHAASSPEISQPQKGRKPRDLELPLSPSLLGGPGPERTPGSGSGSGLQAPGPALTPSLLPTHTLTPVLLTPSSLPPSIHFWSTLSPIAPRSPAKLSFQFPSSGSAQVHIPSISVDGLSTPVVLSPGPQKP
# In short: as §1
# [3] = target: T3, GABPA (Homo sapiens, UniProt Q06546 1-454)
# T3 sequence: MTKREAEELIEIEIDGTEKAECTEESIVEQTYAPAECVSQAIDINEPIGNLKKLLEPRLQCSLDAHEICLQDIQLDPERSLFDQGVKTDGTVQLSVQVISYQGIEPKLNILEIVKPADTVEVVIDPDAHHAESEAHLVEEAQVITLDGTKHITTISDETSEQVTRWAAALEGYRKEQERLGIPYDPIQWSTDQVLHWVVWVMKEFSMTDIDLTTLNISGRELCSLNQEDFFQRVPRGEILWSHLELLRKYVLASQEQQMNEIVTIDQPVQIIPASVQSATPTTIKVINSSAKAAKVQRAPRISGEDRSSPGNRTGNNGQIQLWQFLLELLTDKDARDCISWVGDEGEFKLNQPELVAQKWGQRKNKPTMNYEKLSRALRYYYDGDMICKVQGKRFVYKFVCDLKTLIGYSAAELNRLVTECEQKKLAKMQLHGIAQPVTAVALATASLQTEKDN
# In short: as §1
# [4] = target: T4, ERG (Homo sapiens, UniProt P11308 1-479)
# T4 sequence: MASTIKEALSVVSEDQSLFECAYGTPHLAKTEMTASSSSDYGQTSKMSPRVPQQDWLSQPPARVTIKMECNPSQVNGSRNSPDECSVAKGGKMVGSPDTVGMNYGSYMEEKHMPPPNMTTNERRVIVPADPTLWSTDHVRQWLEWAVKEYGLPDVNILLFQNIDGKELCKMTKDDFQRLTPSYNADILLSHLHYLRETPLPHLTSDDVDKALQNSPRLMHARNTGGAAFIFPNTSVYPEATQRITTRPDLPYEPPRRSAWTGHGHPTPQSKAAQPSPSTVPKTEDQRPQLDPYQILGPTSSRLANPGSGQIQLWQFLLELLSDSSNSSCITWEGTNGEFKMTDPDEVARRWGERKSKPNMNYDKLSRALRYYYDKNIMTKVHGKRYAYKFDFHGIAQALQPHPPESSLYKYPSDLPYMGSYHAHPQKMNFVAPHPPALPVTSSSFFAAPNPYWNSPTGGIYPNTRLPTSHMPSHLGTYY
# In short: as §1
# [5] = target: ELF1 (Homo sapiens, UniProt P32519 1-619)
# In short: as §1
# [6] = target: T5, EHF (Homo sapiens, UniProt Q9NZC4 1-300)
# T5 sequence: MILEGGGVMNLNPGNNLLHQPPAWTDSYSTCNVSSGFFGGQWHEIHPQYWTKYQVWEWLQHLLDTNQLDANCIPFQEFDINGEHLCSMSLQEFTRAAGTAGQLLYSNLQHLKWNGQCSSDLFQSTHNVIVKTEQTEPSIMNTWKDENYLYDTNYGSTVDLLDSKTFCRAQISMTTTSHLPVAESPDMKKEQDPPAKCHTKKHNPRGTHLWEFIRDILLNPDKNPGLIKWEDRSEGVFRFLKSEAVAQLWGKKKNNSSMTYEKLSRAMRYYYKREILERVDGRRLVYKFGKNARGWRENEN
# In short: as §1
# [7] = target: SPI1 (Homo sapiens, UniProt P17947 1-270)
# In short: as §1
# [8] = target: SPIB (Homo sapiens, UniProt Q01892 1-262)
# In short: as §1
# [9] = target: T6, FEV (Homo sapiens, UniProt Q99581 1-238)
# T6 sequence: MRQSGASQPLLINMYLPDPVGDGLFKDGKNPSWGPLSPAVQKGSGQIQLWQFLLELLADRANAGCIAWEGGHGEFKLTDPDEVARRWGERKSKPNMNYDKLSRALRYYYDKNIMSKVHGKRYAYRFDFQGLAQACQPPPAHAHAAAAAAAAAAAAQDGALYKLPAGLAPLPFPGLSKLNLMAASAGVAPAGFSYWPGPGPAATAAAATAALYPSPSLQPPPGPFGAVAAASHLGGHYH
# In short: as §1
# [10] = target: ETV5 (Homo sapiens, UniProt P41161 1-510)
# In short: as §1
# [11] = target: T7, SPIC (Homo sapiens, UniProt Q8N5J4 1-248)
# T7 sequence: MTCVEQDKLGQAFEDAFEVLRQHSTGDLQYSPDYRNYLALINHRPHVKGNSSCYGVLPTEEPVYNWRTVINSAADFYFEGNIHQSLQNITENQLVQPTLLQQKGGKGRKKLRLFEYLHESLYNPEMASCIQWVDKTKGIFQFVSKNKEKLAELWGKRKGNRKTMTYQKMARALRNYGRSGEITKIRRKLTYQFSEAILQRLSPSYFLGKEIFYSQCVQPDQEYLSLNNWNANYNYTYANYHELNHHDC
# In short: as §1
# [12] = target: ELF4 (Homo sapiens, UniProt Q99607 1-663)
# In short: as §1
# [13] = target: ETV1 (Homo sapiens, UniProt P50549 1-477)
# In short: as §1
# [14] = target: T8, ERF (Homo sapiens, UniProt P50548 1-548)
# T8 sequence: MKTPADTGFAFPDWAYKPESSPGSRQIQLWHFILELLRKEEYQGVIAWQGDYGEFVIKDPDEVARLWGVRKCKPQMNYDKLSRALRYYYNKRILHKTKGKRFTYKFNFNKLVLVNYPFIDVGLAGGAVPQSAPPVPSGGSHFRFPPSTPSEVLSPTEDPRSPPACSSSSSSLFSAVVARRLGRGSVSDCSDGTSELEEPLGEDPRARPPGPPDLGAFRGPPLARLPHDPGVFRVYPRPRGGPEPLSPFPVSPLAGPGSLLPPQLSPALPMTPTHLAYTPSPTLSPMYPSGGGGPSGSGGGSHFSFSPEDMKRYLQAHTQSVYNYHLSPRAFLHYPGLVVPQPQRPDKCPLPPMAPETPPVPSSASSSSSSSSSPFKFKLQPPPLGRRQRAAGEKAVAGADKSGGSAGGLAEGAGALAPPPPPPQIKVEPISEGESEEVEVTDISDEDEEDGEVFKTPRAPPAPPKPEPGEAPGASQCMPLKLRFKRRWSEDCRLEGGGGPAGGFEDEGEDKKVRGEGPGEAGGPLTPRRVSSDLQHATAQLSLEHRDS
# In short: as §1
# [15] = target: T9, ETV3L (Homo sapiens, UniProt Q6ZN32 1-361)
# T9 sequence: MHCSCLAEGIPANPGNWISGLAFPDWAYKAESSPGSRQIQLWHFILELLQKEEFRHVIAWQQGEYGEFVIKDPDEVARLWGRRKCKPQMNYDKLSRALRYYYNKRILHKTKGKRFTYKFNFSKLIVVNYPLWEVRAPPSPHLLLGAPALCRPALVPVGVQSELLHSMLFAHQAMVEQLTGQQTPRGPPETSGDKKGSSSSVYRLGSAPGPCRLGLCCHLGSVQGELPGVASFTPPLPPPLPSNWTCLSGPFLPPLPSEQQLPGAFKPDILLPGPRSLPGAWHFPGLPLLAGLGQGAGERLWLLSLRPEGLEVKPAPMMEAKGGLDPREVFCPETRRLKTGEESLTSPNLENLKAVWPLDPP
# In short: as §1
# [16] = target: T10, ETS2 (Homo sapiens, UniProt P15036 1-469)
# T10 sequence: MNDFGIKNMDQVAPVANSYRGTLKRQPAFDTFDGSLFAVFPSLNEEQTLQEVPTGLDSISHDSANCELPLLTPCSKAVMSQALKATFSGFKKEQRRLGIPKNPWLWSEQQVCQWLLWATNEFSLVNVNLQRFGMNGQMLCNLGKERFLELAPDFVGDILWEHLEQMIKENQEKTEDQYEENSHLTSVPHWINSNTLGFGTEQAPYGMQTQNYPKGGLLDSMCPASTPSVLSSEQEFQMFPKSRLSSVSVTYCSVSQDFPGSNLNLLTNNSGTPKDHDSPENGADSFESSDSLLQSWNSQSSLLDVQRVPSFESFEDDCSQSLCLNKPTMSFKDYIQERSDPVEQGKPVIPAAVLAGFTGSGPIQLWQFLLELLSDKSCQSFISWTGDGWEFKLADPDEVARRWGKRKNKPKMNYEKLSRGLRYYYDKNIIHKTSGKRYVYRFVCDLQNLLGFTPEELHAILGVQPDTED
# In short: as §1
# [17] = target: T11, ELF5 (Homo sapiens, UniProt Q9UKW6-2 1-255)
# T11 sequence: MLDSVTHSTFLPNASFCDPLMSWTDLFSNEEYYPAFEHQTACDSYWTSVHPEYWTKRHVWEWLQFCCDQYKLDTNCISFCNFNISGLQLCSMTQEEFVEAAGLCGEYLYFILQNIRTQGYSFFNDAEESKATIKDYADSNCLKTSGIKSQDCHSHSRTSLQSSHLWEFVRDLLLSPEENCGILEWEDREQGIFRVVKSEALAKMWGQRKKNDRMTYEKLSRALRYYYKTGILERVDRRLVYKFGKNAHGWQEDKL
# In short: as §1
# [18] = target: ETV6 (Homo sapiens, UniProt P41212 1-452)
# In short: as §1
# SPIB, sequence (Q01892 whole entry): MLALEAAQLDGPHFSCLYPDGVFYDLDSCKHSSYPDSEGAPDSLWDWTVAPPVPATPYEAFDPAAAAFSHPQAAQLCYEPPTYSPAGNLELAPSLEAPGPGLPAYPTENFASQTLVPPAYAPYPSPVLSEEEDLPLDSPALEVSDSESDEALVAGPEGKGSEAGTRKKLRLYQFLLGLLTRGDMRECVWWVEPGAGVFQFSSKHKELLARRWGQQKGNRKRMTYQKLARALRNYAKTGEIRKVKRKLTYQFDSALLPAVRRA
# ETV6, sequence (P41212 whole entry): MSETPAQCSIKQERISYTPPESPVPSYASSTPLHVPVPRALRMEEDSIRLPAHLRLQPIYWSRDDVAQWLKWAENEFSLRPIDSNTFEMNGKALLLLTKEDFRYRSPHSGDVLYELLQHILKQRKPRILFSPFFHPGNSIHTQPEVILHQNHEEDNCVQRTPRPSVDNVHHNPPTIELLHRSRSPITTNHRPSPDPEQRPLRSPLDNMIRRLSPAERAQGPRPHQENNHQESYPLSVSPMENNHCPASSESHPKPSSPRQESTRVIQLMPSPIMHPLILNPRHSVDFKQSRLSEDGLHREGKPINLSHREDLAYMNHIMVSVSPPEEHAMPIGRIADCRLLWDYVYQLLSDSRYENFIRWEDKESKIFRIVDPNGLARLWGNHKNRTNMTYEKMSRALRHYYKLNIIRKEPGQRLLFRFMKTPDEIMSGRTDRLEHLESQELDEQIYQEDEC
# ETV5, sequence (P41161 whole entry): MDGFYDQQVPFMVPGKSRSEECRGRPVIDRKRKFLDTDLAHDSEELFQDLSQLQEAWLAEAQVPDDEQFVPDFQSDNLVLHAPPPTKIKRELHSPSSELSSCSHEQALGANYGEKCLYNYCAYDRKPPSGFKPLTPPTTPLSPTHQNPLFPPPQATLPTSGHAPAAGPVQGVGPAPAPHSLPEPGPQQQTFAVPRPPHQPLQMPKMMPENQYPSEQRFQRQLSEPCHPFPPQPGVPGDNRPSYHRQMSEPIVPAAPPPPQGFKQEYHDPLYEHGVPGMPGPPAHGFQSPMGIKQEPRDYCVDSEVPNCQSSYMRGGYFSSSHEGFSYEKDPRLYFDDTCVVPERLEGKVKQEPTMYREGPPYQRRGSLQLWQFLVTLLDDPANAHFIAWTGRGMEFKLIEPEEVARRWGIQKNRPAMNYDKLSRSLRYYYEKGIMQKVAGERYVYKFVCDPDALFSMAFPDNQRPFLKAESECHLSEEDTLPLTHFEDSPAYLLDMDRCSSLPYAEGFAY
# ETV1, sequence (P50549 whole entry): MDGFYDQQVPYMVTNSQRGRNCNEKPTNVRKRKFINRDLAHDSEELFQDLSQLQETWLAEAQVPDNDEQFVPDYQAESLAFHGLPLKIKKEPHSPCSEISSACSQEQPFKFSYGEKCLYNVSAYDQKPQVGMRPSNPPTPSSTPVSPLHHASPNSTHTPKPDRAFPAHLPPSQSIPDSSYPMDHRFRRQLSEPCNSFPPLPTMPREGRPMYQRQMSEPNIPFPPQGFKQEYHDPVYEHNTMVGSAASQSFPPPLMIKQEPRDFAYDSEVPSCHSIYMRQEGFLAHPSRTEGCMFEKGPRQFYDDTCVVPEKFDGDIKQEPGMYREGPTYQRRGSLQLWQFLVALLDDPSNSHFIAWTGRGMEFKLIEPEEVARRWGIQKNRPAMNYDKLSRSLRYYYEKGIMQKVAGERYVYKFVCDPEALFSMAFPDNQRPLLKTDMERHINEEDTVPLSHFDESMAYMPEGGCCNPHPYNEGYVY
# ELF4, sequence (Q99607 whole entry): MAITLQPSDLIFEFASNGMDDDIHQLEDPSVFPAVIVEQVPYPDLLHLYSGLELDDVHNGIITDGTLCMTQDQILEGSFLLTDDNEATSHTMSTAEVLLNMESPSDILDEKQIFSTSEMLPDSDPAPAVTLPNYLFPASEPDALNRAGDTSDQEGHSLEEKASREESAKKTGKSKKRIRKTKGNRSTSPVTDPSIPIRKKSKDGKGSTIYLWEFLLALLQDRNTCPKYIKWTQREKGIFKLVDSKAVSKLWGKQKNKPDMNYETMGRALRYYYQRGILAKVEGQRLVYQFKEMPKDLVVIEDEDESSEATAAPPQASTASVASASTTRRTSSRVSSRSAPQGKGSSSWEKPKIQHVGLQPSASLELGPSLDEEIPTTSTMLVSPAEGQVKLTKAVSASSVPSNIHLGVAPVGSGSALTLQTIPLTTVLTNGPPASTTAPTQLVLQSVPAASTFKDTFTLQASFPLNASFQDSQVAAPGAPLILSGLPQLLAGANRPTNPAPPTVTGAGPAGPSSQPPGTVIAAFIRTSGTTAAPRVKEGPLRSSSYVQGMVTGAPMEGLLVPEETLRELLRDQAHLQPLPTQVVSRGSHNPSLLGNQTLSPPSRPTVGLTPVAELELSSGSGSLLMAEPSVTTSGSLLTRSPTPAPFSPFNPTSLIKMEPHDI
# ELF1, sequence (P32519 whole entry): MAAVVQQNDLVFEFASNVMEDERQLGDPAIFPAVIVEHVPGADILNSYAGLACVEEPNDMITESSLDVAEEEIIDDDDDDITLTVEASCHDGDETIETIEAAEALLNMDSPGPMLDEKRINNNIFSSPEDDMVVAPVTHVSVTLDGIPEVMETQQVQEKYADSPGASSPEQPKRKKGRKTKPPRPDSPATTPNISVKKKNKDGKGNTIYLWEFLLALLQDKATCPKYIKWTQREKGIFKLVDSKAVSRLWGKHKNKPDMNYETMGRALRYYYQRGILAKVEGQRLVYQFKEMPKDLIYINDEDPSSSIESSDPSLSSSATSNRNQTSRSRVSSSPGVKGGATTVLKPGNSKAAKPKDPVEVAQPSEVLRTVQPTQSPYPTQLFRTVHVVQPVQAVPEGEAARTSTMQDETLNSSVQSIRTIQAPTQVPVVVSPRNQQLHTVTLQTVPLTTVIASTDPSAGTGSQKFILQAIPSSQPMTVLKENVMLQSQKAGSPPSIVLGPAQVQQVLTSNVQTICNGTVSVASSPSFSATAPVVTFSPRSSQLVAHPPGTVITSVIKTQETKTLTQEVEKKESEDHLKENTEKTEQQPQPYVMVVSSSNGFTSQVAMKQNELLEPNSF
sequence,measurement,setting,value
AGTATG,binding signal,[1],"1.05 fold enrichment (6-mer frequency, TF over GST control)"
same,binding signal,[2],"1.01 fold enrichment (6-mer frequency, TF over GST control)"
same,binding signal,[3],"1.03 fold enrichment (6-mer frequency, TF over GST control)"
same,binding signal,[4],"1 fold enrichment (6-mer frequency, TF over GST control)"
same,binding signal,[5],"1.04 fold enrichment (6-mer frequency, TF over GST control)"
same,binding signal,[6],"1.11 fold enrichment (6-mer frequency, TF over GST control)"
same,binding signal,[7],"1.08 fold enrichment (6-mer frequency, TF over GST control)"
same,binding signal,[8],"1.11 fold enrichment (6-mer frequency, TF over GST control)"
same,binding signal,[9],"1.02 fold enrichment (6-mer frequency, TF over GST control)"
same,binding signal,[10],"1.02 fold enrichment (6-mer frequency, TF over GST control)"
same,binding signal,[11],"1.04 fold enrichment (6-mer frequency, TF over GST control)"
same,binding signal,[12],"1.04 fold enrichment (6-mer frequency, TF over GST control)"
same,binding signal,[13],"1.02 fold enrichment (6-mer frequency, TF over GST control)"
same,binding signal,[14],"1.02 fold enrichment (6-mer frequency, TF over GST control)"
same,binding signal,[15],"1.13 fold enrichment (6-mer frequency, TF over GST control)"
same,binding signal,[16],"1.09 fold enrichment (6-mer frequency, TF over GST control)"
same,binding signal,[17],"1.06 fold enrichment (6-mer frequency, TF over GST control)"
same,binding signal,[18],"1 fold enrichment (6-mer frequency, TF over GST control)"

# Reference: PMC7862700, “An all-to-all approach to the identification of sequence-specific readers for epigenetic DNA modifications on cytosine”
